# From PubChem BioAssay
# Pin1 inhibitor = inhibitors of human Pin1 | Pin1 FP peptide displacement, HiFluor488, 10 min | 390,000 compounds, 0.009% hits | Potency, µM (doses to about 115 µM), most hits filed as inhibitors | Q13526; active = well fitted inhibition curve with a large enough effect in the polarisation, with a control signal flat, not every such curve was filed as active; inconclusive = small, poorly fitted or top-dose-only effect, or effect the other way, or a change in a side signal; inactive = no such curve, though single readings can be large or run the other way; the % refers to the polarisation
# Target sequence (Q13526 whole entry, looked up): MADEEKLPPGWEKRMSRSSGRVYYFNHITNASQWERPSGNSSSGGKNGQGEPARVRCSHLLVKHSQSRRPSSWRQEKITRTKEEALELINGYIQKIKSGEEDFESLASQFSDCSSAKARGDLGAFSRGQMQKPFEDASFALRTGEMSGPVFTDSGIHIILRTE
# Nrf2 block = blocks Nrf2 signaling; A549 ARE-Fluc reporter, luciferase luminescence, 18-24 h; 360,000 compounds, 2.1% hits; Potency, µM (doses to about 46 µM), most hits filed as inhibitors; also: nearly all actives have a fitted effect of over 60% in size
#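 Reporter: ARE-Fluc in A549. Exposure: 18-24 h, 37 °C, 5% CO2, 5% FBS OPTI-MEM. Readouts: fluorescent cytotoxicity (CellTiter-Fluor), then luminescent Nrf2 signal after BugLite.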
# Nrf2 ARE act = Nrf2 pathway activation; AREc32 ARE-luciferase reporter (MCF7-derived line), luminescence, 24 h; Potency, µM (titrated, usually from 46.1 µM), actives largely listed as activators; 410,000 compounds, 0.31% hits; AID 624171; also: nearly all actives have a fitted effect of over 65% in size
#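 ARE activation measured as luciferase luminescence (Steady-Glo, 30 min RT) in AREc32_Fluc cells after 24 hr compound exposure at 37 deg C, 5% CO2; cells seeded overnight at 1000/well in OPTI-MEM, 5% FBS.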
# A549 viability = kills or reduces viability of A549 cells in Nrf2 counter-screen | A549 ARE-Fluc cells, CellTiter-Fluor viability, 18-24 h | Potency, µM (top dose mostly 46 µM), hits mostly inhibitors | 390,000 compounds, 0.16% hits | AID 504648
#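 A549 ARE-Fluc cells in 5% FBS OPTI-MEM, 5000 cells/well, rested 2 h then exposed to compounds in concentration-response for 18-24 h at 37 °C. Viability by CellTiter-Fluor fluorescence (Ex 405/Em 525) after 30 min; luciferase luminescence (BugLite, 15 min, RT) read afterwards.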
# A number is an active result; n = inactive; u = inconclusive; x = no result shown; ! = repeats disagree; [ ] = remark or other dose. Hits are enriched below; roughly 2.2% of the tested compounds scored in any of these assays. Unless noted, calls follow the shape of the dose curve; as a rule, active = well fitted curve in the direction sought with a large enough effect; inconclusive = small, poorly fitted or top-dose-only effect, or another doubt; inactive = no such curve, though single readings can be large; an effect the other way counts as inactive or inconclusive.
SMILES,Pin1 inhibitor,Nrf2 block,Nrf2 ARE act,A549 viability
COc1c(C)cccc1C(=O)Nc1ccc(-c2nc3ccccc3s2)c(Cl)c1,n,25.9µM,n,n
Cc1ccc2c(c1)N(C(=O)CCC(=O)NCc1cccs1)CCO2,n,u,n,n
CCCC(c1nnnn1CC1CCCO1)N1CCN(c2cc(Cl)ccc2C)CC1 (stereo not given),n,26µM,n,u
CN(CC(=O)Nc1ccc(Cl)c(C(F)(F)F)c1)C(=O)c1ccc(OCC2CCCO2)cc1 (stereo not given),n,16µM,n,u
O=C(CCCN1C(=O)S/C(=C\c2ccccc2)C1=O)NNC(=O)c1ccccc1O,n,13µM,n,n
COc1ccc(-c2ccc(C(C)=O)cc2)cc1C1C2C=CCCC2(C)C(=O)N1Cc1ccccc1 (stereo not given),n,16µM,x,u
COc1ccc(OC)c(CCNC(=O)Cn2nc(C)n3c(cc4sccc43)c2=O)c1,n,n,n,n
CCc1ccc(-c2cc(C)no2)cc1S(=O)(=O)NCCCN1CCN(c2ccccc2)CC1,n,13µM,n,n
O=C(NC1CCCCC1)N1CCN(c2ccc([N+](=O)[O-])cc2)CC1,n,23µM,n,n
COc1ccc(CCNC(=O)C2COc3ccccc3C2)cc1OC (stereo not given),n,x,n,n
CCN(CC)S(=O)(=O)c1ccc(N2CCN(CCO)CC2)nc1,n,u,n,n
Cc1cc(-c2ccccc2)nc2[n+]1CCN2C,n,5.17µM,n,n
COc1cc2c(cc1NC(=O)CN(C)Cc1ccc(OC)c(OC)c1)oc1ccccc12,n,16µM,n,n
CC(=O)/C=C/c1ccccc1Oc1c(F)c(F)nc(F)c1F,n,n,7.9µM,n
O=C(N/N=C/c1cccc(Oc2ccc([N+](=O)[O-])cc2[N+](=O)[O-])c1)c1cncc(Br)c1,n,13µM,u,u
CCc1nnc(NC(=O)c2nc(S(=O)(=O)Cc3cccc(C)c3)ncc2Cl)s1,n,23µM,n,u
O=C(/C=C/c1ccccc1Cl)c1ccc(O)cc1,n,n,u,n
CS(=O)(=O)c1nc(-c2ccccc2)cc(C(F)(F)F)n1,n,23.1µM,u,u
CCOc1ccc(OCC)c(NC(=O)CSc2nc3c(c(=O)n(C)c(=O)n3C)n2CC)c1,n,n,n,n[1.84 µM]
C=C1CCN(C(Cc2ccccc2)C(=O)O)S(=O)(=O)c2ccccc21 (stereo not given),n,n,x,n
Oc1ccc(N=Nc2ccc3ccccc3c2)cc1,n,2.59µM,n,n
COc1ccc(CN(Cc2ccccc2)C(=O)c2ccccc2N)cc1COc1ccc(NC(C)=O)cc1,n,n,x,n
COc1coc(C(O)CN)cc1=O (stereo not given),n,n,n,n
O=[N+]([O-])c1ccc(Oc2ccc(Oc3ccc(C(F)(F)F)cn3)cc2)nc1,n,16µM,n,n
O=C(O)c1cccc(-n2cccc2/C=C2\NC(=O)N(Cc3ccc(F)cc3)C2=O)c1,n,n,n,n
SMILES,Pin1 inhibitor,Nrf2 block,Nrf2 ARE act,A549 viability
COc1ccc(C(=O)N2CCC(c3nc(-c4ccc(S(=O)(=O)N5CCCC5)cc4)no3)CC2)cc1,n,21µM,n,u
CN(C(=O)COC(=O)c1nc(Cl)c(Cl)c(Cl)c1Cl)C1CCS(=O)(=O)C1 (stereo not given),n,n,13µM,u
COc1ccc(N2CCN(Cc3nc4c(c(=O)n(C)c(=O)n4C)n3C(C)C)CC2)cc1,n,x,n,n
CCOc1cc(/C=C/c2ccc3cccc([N+](=O)[O-])c3n2)ccc1O,n,23µM,u,u
COC(=O)c1c(C)oc2ccc(N(C(C)=O)S(=O)(=O)c3ccccc3)cc12,n,u,n,u
COc1ccc(NC(=O)CCc2nnc3n(CC(C)C)c(=O)c4ccccc4n23)cc1,n,n,n,n
O=C(Oc1ccc(N(Cc2cccs2)C2=NS(=O)(=O)c3ccccc32)cc1)c1ccco1,n,n,n,n
CC1CCN(c2ccc(-c3nc(C(C)C)no3)cc2[N+](=O)[O-])CC1,n,n,n,n
CCS(=O)(=O)c1c(Nc2cc(C)ccc2C)sc(C(=O)c2ccccc2)c1N,n,23.1µM,n,n
Cc1ccc(-c2nn3c(C)nnc3s2)cc1NC(=O)c1ccc(Br)o1,n,u,n,n
O=C1CCCC2=C1C1(CCCC1)N=C(Nc1nc3cc(Br)ccc3o1)N2,n,n,x,n
COc1ccc(NC(=O)c2ccc3c(=O)n4nc(Nc5cc(C)ccc5C)sc4nc3c2)cc1,n,n,n,n
CCOc1ccccc1C(=O)NC1CCN(CC(=O)Nc2cc(OC)ccc2OC)CC1,n,23.1µM,n,n
Cc1cc2c(s1)c1cnn(Cc3ccc(C(F)(F)F)cc3F)c(=O)c1n2C,n,n,x,n
COc1cccc(C#CC2=CC(=O)C[C@H](c3ccc(F)cc3)C2)c1,x,x,16µM,x
CCC1(c2ccccc2)SCC(c2ccccc2)=NC1=O (stereo not given),n,18.4µM,n,n
CCOC(=O)c1ccc(NC(=O)CCCn2c(=O)c3cccn3c3ccccc32)cc1,n,n,n,n
O=C(c1ccc(Cl)cc1)N1CCN(c2ccc([N+](=O)[O-])c(NCc3cccnc3)c2)CC1,n,26µM,n,u
O=C1CN(C(=O)c2ccc(Br)o2)C(c2ccc(F)cc2)c2cc(F)ccc2N1 (stereo not given),n,16.4µM,n,n
N#C/C(=C\C=C\c1ccccc1[N+](=O)[O-])c1nc(-c2ccc3c(c2)OCO3)cs1,n,n,n,n
CCOc1ccc(-n2c(=O)c3c4c(sc3n(CC(=O)NC(C)CC)c2=O)CCCC4)cc1 (stereo not given),n,n,n,n
O=C(CCCN1C(=O)/C(=C/c2ccccc2Cl)SC1=S)NNC(=O)c1cccnc1,n,u,n,n
COc1ccc2cc(CN(CCO)C(=O)c3ccccc3F)c(=O)[nH]c2c1,n,n,n,n
CCc1ccc(NC(=O)CSc2ccc(-c3ccccn3)nn2)cc1,n,21µM,n,u
CCc1cccc2c(C(=O)COC(=O)c3ccc([N+](=O)[O-])s3)c[nH]c12,n,u,n,21µM
SMILES,Pin1 inhibitor,Nrf2 block,Nrf2 ARE act,A549 viability
O=C1C(SCCO)=C(SCCO)C(=O)c2ccccc21,u,25.9µM,n,u
O=C(Nc1nnc2n1CCS2)c1cc(C(F)(F)F)cc(C(F)(F)F)c1,n,x,n,n
Cc1ccc(S(=O)(=O)N2CCN(c3ncnc4sccc34)CC2)cc1C,n,u,n,n
O=C(NCCn1cc(SCc2ccccc2Cl)c2ccccc21)c1cccs1,n,16µM,n,n
O=C(/C=C/c1ccccc1)NC(NC(=S)Nc1cc(Cl)ccc1Cl)C(Cl)(Cl)Cl (stereo not given),n,4.1µM,n,u
COCCCNC(=O)/C=C1\Sc2ccccc2N(Cc2ccccc2F)C1=O,n,n,11.2µM,n
Cc1ccc(S(=O)(=O)N2CCN(c3c([N+](=O)[O-])cc(C(F)(F)F)cc3[N+](=O)[O-])CC2)cc1,n,n,n,u
CC(C)(C)NC(=O)COc1ccc(CNc2ncn[nH]2)cc1,n,n,n,n
Cc1ccc(C)c(N2CCN(C(=O)CCS(=O)(=O)c3ccc4c(c3)CCN4C(=O)C3CC3)CC2)c1,n,25.9µM,n,n
